Compound activity as filed in PubChem.
IL-1B inflam inh = inhibitors of inflammasome signaling (IL-1 beta secretion) | THP-1 LPS/ATP IL-1B secretion, AlphaLISA, 16 h; stronger effect = lower value | activity change, % at 57.5 µM | 360,000 tested, 4.7% active | AID 743279; in the data active = activity change below about -50%; inconclusive = mostly about -30% to -49%
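Secreted IL-1B measured by AlphaLISA bead assay after 16 h compound exposure of THP-1 cells; compounds (final up to 57.5 uM) added 1 h before LPS (250 ng/mL) and ATP (1.25 mM) stimulation; lower signal means less secretion.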
MCF10A rerep = DNA re-replication induction in MCF 10a cells; MCF 10A DNA re-replication, Hoechst nuclear intensity, 48 h; Potency, µM (titrated, usually from 46.1 µM), hits mostly activators; 350,000 tested, 2.9% active; AID 624296; note: nearly all actives have a fitted effect of over 50% in size
KB-V1 cytotox = kills drug-selected multidrug resistant KB-V1 cells; 400,000 tested, 3.4% active; AID 1347076; KB-V1 MDR cells viability, CellTiter-Glo, 72 h; Potency, µM (doses to about 46.1 µM), usual class: cytotoxic; note: nearly all actives have a fitted effect of over 60% in size
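In this primary screen, KB-V1 cells overexpressing P-gp are incubated with library compounds (lowest to highest concentration) for 72 h at 37 degrees C before a luminescent ATP viability read.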
KB-3-1 tox = kills parental KB-3-1 adenocarcinoma cells; KB-3-1 viability, CellTiter-Glo ATP luminescence, 72 h; Potency, µM (doses to about 46.1 µM), actives largely listed as cytotoxic; 400,000 tested, 1.4% active; note: nearly all actives have a fitted effect of over 60% in size
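KB-3-1 parental drug-naive adenocarcinoma cells in DMEM/10% FBS, incubated 72 h at 37 C with pin-transferred compounds across a concentration series. Viability by CellTiter-Glo luminescence; concentration-response curves fitted after normalization.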
SW480 rerep = induces DNA re-replication in SW480 colon adenocarcinoma cells; SW480 DNA re-replication, Hoechst DNA content imaging, 48 h; Potency, µM (series often up to 46.1 µM), most hits filed as activators; 340,000 tested, 1.8% active; AID 624297; note: nearly all actives have a fitted effect of over 55% in size
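SW480 cells exposed to compounds for 48 hr at 37 C, 5% CO2, then Hoechst-stained 40 min. Nuclear DNA content imaged by fluorescence scanning (405 nm excitation, 500-530 nm emission); re-replication scored as increased high-intensity nuclei.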
Each line names hits and unclear results; the compound was inactive in the other large screens. Hits are enriched below; roughly 9.9% of the tested compounds scored in any of these assays. Unless noted, calls come from the whole dose curve; as a rule, active = well fitted curve in the direction sought with a large enough effect; inconclusive = small, poorly fitted or top-dose-only effect, or another doubt; inactive = no such curve, though single readings can be large; an effect the other way counts as inactive or inconclusive.

CC(C)Nc1nc(NCCOc2ccccc2)c2sccc2n1	IL-1B inflam inh -71.7, KB-V1 cytotox inconclusive (no result: MCF10A rerep, SW480 rerep)
Cc1ccsc1/C=N/NC(=O)c1cc(-c2ccncc2)nc2ccccc12	MCF10A rerep 0.73µM, KB-V1 cytotox inconclusive, KB-3-1 tox 1.2µM, SW480 rerep 1.5µM
CN=c1scc(-c2ccc([N+](=O)[O-])cc2)n1/N=C/c1ccco1	none
O=C(COC(=O)Cc1c(F)cccc1Cl)NCc1ccc2c(c1)OCO2	none (no result: KB-V1 cytotox, KB-3-1 tox)
O=C(c1ccccc1)N1CCN(c2ncnc3c2cnn3-c2ccccc2)CC1	none
O=C(O)c1cccc(-n2cc(-c3cccc(C(F)(F)F)c3)cn2)c1	none
O=[N+]([O-])c1ccc(N/N=C/c2sc(N3CCOCC3)nc2-c2ccccc2)c(S(=O)(=O)Nc2ccccc2Cl)c1	KB-V1 cytotox inconclusive, KB-3-1 tox 9.2µM, SW480 rerep 13µM
CCc1nc(SCC(=O)Nc2ccccc2Cl)n[nH]1	SW480 rerep 9.2µM
O=C(COC(=O)C1(c2ccc(F)cc2)CCCC1)NCc1ccco1	KB-V1 cytotox inconclusive, KB-3-1 tox inconclusive
Cc1ccc2cc(CN(Cc3nnnn3C3CCCCC3)CC3CCCO3)c(=O)[nH]c2c1 (centres undefined)	none
Cc1ccc(N2C(=N)/C(=C3/Nc4ccccc4S3)C(c3ccccc3)C2=O)cc1 (centres undefined)	none
O=C(Nc1ccc2sccc2c1)c1ccc(Cl)s1	MCF10A rerep 18µM
COc1ccc(OC)c(C2CC(=O)c3c([nH]c(C(=O)OC(C)C)c3C)C2)c1 (centres undefined)	MCF10A rerep inconclusive, KB-V1 cytotox 0.52µM, KB-3-1 tox 0.46µM, SW480 rerep 3.7µM
Cc1ccc(C)c(N2CCN(C(=O)Cn3ncc4c(=O)oc5ccccc5c43)CC2)c1	none (no result: IL-1B inflam inh, MCF10A rerep, SW480 rerep)
COc1ccc2cc3cc(C(=O)NCc4ccc(C)cc4)oc3nc2c1	none (no result: IL-1B inflam inh, MCF10A rerep, SW480 rerep)
Cc1onc(-c2ccccc2)c1C(O)c1ccc(F)cc1 (centres undefined)	none
COC(=O)[C@@]12C[C@@H](CC(=O)N3CCSCC3)C(=O)N(CCc3ccc(OC)c(OC)c3)C1=CCC(C)(C)C2	IL-1B inflam inh inconclusive, KB-V1 cytotox inconclusive (no result: MCF10A rerep, SW480 rerep)
CCOC(=O)N1CCN(CC(O)COc2c(C)cccc2C)CC1 (centres undefined)	none
Cc1occc1-c1nnc(SCC(=O)NC2CCCCC2C)o1 (centres undefined)	KB-V1 cytotox inconclusive
O=C(Nc1ccc(-n2nncc2-c2ccco2)cc1)c1cc2ccccc2oc1=O	MCF10A rerep inconclusive
Cc1c(-c2nc(N)nc(Nc3ccccc3F)n2)oc2ccccc12	KB-V1 cytotox 16.4µM, SW480 rerep inconclusive
CC1(C)CC(NC(=O)c2cc(Cl)ccc2Cl)CC(C)(C)N1	SW480 rerep 9.2µM
CC(C)(C)NC[C@H](O)CSc1nc(-c2ccc(C(N)=O)s2)cs1	none (no result: IL-1B inflam inh, KB-V1 cytotox, KB-3-1 tox)
Cn1cc([N+](=O)[O-])c(C(=O)Nc2ccc(C(=O)N3CCCCC3)cc2)n1	MCF10A rerep 20.6µM, KB-V1 cytotox inconclusive, KB-3-1 tox 23.1µM, SW480 rerep 14.6µM (no result: IL-1B inflam inh)
O=C(Nc1cccc(Br)c1)c1cccc(OC(=S)N2CCOCC2)c1	IL-1B inflam inh -67, MCF10A rerep inconclusive, KB-V1 cytotox inconclusive, KB-3-1 tox inconclusive
COc1ccc(-c2cc3nc4n(c(=O)c3s2)CCC4)cc1	none
COC(=O)Cc1ccc(OC(=O)c2cccc(S(=O)(=O)N3CCN(C)CC3)c2)cc1	none
COC(=O)c1ccccc1NC(=O)C1CCCN(C(=O)c2cnn(-c3ccc(F)cc3)c2-n2cccc2)C1 (centres undefined)	KB-V1 cytotox 18µM, KB-3-1 tox inconclusive (no result: IL-1B inflam inh, MCF10A rerep, SW480 rerep)
Cc1ccc2nc(-c3ccc4c(c3)OCCO4)cn2c1	MCF10A rerep 5.8µM, KB-V1 cytotox inconclusive, KB-3-1 tox 3.7µM, SW480 rerep 2.6µM
OCC1OC(c2ccccc2)OC2COC(c3ccccc3)OC12 (centres undefined)	none
Cc1ccc(-c2cc(C(=O)N/N=C/c3c(C)nn(-c4ccccc4)c3C)n[nH]2)s1	MCF10A rerep inconclusive, SW480 rerep 1.3µM
CC(C)(C)c1ccc(OCCNCc2ccccc2)cc1	IL-1B inflam inh -93, KB-V1 cytotox inconclusive
Cc1cc(Cl)c(OCCCn2ccnc2)c(Br)c1	IL-1B inflam inh -72
O=C(Nc1ccc(N2CCCC2)c(Cl)c1)c1ccc([N+](=O)[O-])o1	IL-1B inflam inh -109.4, MCF10A rerep 2.91µM, KB-V1 cytotox inconclusive, KB-3-1 tox inconclusive
N#CC1=C(N)N2C(=C(C#N)C13CCN(Cc1ccccc1)CC3)Nc1ccccc12	none
N/C(CCS(=O)(=O)c1ccc(Cl)cc1)=N\OC(=O)c1ccccc1Cl	IL-1B inflam inh -51.2
COc1ccc(/C=C/c2cc(=O)c3cc(Cl)ccc3o2)cc1	MCF10A rerep 21µM, KB-V1 cytotox inconclusive, SW480 rerep inconclusive
CCOc1ccc(C(=O)N2CCCCCC2)cc1	none
Cc1cccc(OCCC(=O)Nc2ccc(C)c(S(=O)(=O)N3CCCCC3)c2)c1	IL-1B inflam inh -72, KB-V1 cytotox inconclusive, KB-3-1 tox inconclusive
O=C(CN(c1ccccc1)S(=O)(=O)c1ccc(F)cc1)NCc1cccs1	none
CC(C)(C)OC(=O)C[C@@H]1C/C=C\C[C@H](CC(=O)N(CCO)Cc2ccccc2)C(=O)NC[C@H](c2ccccc2)OC1=O	none
CC1CCC(NC(=O)C2c3ccccc3C(=O)N2Cc2cccs2)CC1 (centres undefined)	KB-V1 cytotox 3.7µM
Cc1ccc(OCCCCn2ccnc2)c(Cl)c1	KB-V1 cytotox 21µM
CCN(CC)C(=O)C1CCCN(Cc2ccc3ccccc3c2)C1 (centres undefined)	none
CN1CCN(c2ccc(S(=O)(=O)N3CCOCC3)cc2)CC1	none (no result: KB-V1 cytotox, KB-3-1 tox)
NCC(c1ccccc1)(c1ccccc1)c1ccccc1	KB-V1 cytotox 21µM, KB-3-1 tox inconclusive, SW480 rerep inconclusive
Cc1ccc(NC(=O)COc2ncnc3cc([N+](=O)[O-])ccc23)cc1S(=O)(=O)N1CCOCC1	none
COc1ccc(/C=N/Nc2cc(OC)ncn2)cc1	none
CCOc1ccc(CN(C)C(=O)c2cccc(S(=O)(=O)N3CCCC3)c2)cc1OC	none
COc1cccc(-c2nn(-c3ccc(C)cc3)cc2C(=O)N2CCc3cc(OC)c(OC)cc3C2)c1	MCF10A rerep inconclusive, KB-V1 cytotox 23.1µM, KB-3-1 tox 18.4µM, SW480 rerep inconclusive
CC1CCC(C(=O)NC(C(=O)N2CCc3ccccc3C2)C(C)C)CC1 (centres undefined)	none
CC(=O)Nc1sc(/C(C#N)=C/c2ccc(Cl)c(Cl)c2)nc1-c1ccc(C)cc1	MCF10A rerep 1.8µM, SW480 rerep inconclusive
O=C1NCC(Nc2ccc(Br)cc2)C(=O)N1 (centres undefined)	none
